Laboratory results taken from PubChem BioAssay AID504340 (NMMLSC, 2011).
Active and inactive are the calls of the source.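 The calls were made as follows: active = GFP response above 150% of the DMSO control; inconclusive = Under 70 cell events counted for a yeast strain; inactive = the rest.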

Assay: yeast TOR pathway CIT2-GFP reporter retest – flow cytometry, third cherry pick, single plex, confirmation (AID 504340);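 also: median GFP fluorescence over all cells with no mother versus daughter split; sample signal as a ratio to the plate DMSO mean so 100% equals DMSO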
Settings: S. cerevisiae CIT2-GFP strain, 3 h, at 10 µM, hits give high values

| Structure (SMILES) | GFP response vs DMSO |
| --- | --- |
| Cc1ccc2c(c1N)C(=O)c1ccccc1C2=O | 109% (inactive) |
| C/C(O)=C(\C#N)C(=O)Nc1cc(Br)ccc1Br | 116% (inactive) |
| CN(C)C(=O)Oc1ccnc2cc(Cl)ccc12 | 106% (inactive) |
| CCN1CCN(c2ncnc3ccc(Br)cc23)CC1 | 109% (inactive) |
| CN1CCN(c2ncnc3ccc(Br)cc23)CC1 | 103% (inactive) |
| CN(C)C(=O)Oc1ccc(Cl)c2cccnc12 | 104% (inactive) |
